The values that follow come from the supplement of paper PMC10681739.
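Wherever RUNX1 binding intensity (PBM fluorescence), RUNX1 alone is given: Full-length recombinant human RUNX1 bound to double-stranded 36-bp genomic probes on a high-density microarray, scored as Alexa488 fluorescence per spot via anti-RUNX1 antibody, median of four replicate spots.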

Chain of RUNX1 (Q01196 whole entry): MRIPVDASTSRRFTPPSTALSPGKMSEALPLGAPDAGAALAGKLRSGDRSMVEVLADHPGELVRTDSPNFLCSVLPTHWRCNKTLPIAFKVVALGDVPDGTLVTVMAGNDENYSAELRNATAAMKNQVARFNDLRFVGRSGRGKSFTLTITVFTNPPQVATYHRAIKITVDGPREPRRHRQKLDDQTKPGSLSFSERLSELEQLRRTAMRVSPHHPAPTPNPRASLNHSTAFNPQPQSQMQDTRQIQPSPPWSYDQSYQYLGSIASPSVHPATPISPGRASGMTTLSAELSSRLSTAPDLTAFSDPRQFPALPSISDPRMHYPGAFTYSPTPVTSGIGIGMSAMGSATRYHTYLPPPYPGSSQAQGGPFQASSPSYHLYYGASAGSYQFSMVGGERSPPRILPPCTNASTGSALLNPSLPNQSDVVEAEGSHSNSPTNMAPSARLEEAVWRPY

The first assay has as its target T1, ETS1 (UniProt P14921).
T1 sequence: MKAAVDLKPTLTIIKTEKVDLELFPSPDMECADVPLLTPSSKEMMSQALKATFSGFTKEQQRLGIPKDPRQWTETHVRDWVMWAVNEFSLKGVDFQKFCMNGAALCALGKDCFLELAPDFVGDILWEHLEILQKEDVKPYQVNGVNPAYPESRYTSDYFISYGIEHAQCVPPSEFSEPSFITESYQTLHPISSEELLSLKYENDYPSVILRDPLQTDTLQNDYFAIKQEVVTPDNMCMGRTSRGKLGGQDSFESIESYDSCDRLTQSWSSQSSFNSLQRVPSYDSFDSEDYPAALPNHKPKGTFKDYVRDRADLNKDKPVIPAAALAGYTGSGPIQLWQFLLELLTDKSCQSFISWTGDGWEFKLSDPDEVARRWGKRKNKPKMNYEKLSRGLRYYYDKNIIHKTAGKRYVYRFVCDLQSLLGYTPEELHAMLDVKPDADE
Briefly: ETS1 binding intensity (PBM fluorescence), ETS1 alone (arbitrary fluorescence units); higher = stronger binding. The settings on record: ETS1 concentration 1 nM; RUNX1 concentration 0 nM.
With AGGGCATTTCCTTTGGGGCTGGTGGTCACGGACAAC, the ETS1 binding intensity is 471.
On the same count and under the same terms, with GGTCCGGATGTATAAAGCGCGGCCCCCTGCGGGGAG the figure was 910.
As for CCACGTCCACAAAGGAAACCGCGGCCTGCCCGGGGA, the ETS1 binding intensity was found to be 512.
The same measure, in the same setting: with GCCTGAAGGACTTCCGGGAACCGCAAAGCACGGTGT the figure was 1620; with TGCAGTCGTGAAAAAGGAAGTGGTTAAAGTGGATAC, 2880; with CCGCCGCGACACTTCCGGCGGCCACCACAGGGTATT, 2700.
On the same count and under the same terms, as for GCGGAGCGAGCGGCCGGATGCGGTCACCATAGAGAC, the figure is 4210; as for CTCCTCCCCCACTTCCTATTTTTACCGCAGTTGCAC, 752; as for TGTGAACTGACAGGATGTGGTACAAGGCTTACAAAG, 4830.
CCCTCCTCTTTCGTTTCCTAACCGCAAATTCCATCA returned an ETS1 binding intensity of 487.
The same measure, in the same setting: as for AGCTGCTGTTTTCCGGCTGCGGCACTGGATGAAGGA, the figure is 498.
With ACAGGCTGTCTGCTTCCGTCAGCGGTTATTCCCTTG, the ETS1 binding intensity was determined as 523.
Turning to AATGCCGGATATTGGTTCTGGTAAGCCACAAAAAAG, the ETS1 binding intensity came to 1720.
On the same count and under the same terms, as for GGCGCGGGCTGCTTCCGGTCTGCGGGCCTGAGGAGG, the figure is 5650; as for GCCTGCAGCTTCTTCCTGTGGCTTCTGCATCTCAGG, 4420; as for GAGTCGCTTCCGCTCCCGCCCCGCTCTGTGGCGTAG, 1180.
On the same count and under the same terms, with CCCCTCTCTCCCACTTCCTGTGGTCTCAGTCTTTGT the figure was 3360; with TGCCTCACCTCACATCCGTTTGTGGCTGCCGAGTGC, 1090; with CCACCACTCTAAGCAGGATGCGGTGCGACCCAAGAG, 1390.
ACCTGTGTTCTGGCAGGATGTGGTTGACCTCAGCAG showed an ETS1 binding intensity of 4140.
On the same count and under the same terms, as for TGGAAGGCCGGAAAAGGTTTACCACCACACTCCGGT, the figure is 1850.
On the same count and under the same terms, as for GGACTTCCTGAAGCCAGATCGGTTTACCACAGTCAG, the figure is 413.
On the same count and under the same terms, with GGCTTCCGGCGGGGTACCCTCCTCTGTGGGCGGGGC the figure was 563; with GGGTGCTTCCTATAAACAATGACTCATTACCGCACT, 425.
Regarding GTTCAGCGGACGGCTTCCTGCGGCTTGCTGGGGCCG, the ETS1 binding intensity amounted to 361.
Still for that read-out and setting: as for GCCAGGGCAGGAAGTTGCTAACCGCCCCAGAGCAGG, the figure is 2840.
As for CAGTGCCAGCCGGAACTTGTGGTTCGGACCGTGGGT, the ETS1 binding intensity is 882.
Same read-out and setting: with CAGATCCGGCGTGGACGAAGCTCGGGAACCACAACA the figure was 353; with AAAGACAGGATGTGGGGGAGTGAGCCACAAGGGCCC, 1160; with ACGTTTCGGGGTTTCCGGGCCAGCGGTTTCGGGCGC, 702.
On the same count and under the same terms, with TGAAACCCAGCAGGATGTGGGTTAACGGCAGGGGAG the figure was 2590; with ACAGGAAGAGATATTATATCTCCCTGCGGTTGGTTT, 583.
On the same count and under the same terms, with TGGCTGTGTCCCGGAAGTGGTCATAAGCTGGGTCCC the figure was 8520; with CCCTTCGCTTCCGCTCCGCGTTCCCACAATGCAGTG, 884; with CTTTGCTGCCGCCTTCCTGTGCGGGGCCGTGGCGGC, 493.
For GACATGCTCCGGAAGCTTGAGGTTTTAACGTTAAGG, the ETS1 binding intensity was 2040.
As to GAGACTTTCGCTTCCGGCTGCCGCAGGCGCTTCGCT, the ETS1 binding intensity is 1830.
The same measure, in the same setting: as for GCTTCTGAGGAAGTGCGTTTTGTGGGTAGGTGGAGT, the figure is 706; as for CCTGCCGAGGAAGTCCCACGTCACTGCGGTTAGAGT, 356.

A further assay addresses RUNX1 (UniProt Q01196). Description: RUNX1 binding intensity (PBM fluorescence), RUNX1 alone (arbitrary fluorescence units); higher = stronger binding. As to conditions: RUNX1 concentration 2 nM; ETS1 concentration 0 nM. How it is done: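 Cooperative gcPBM on 36-bp genomic probes with neighbouring ETS1 and RUNX1 sites. Recombinant human RUNX1 (2 nM) was incubated alone or with ETS1 (25 nM) and detected with anti-RUNX1 antibody plus Alexa488 secondary. Values are medians over 4 replicate spots; the RUNX1+ETS1 data were normalised to the RUNX1-only data. The probes sit in constant array flanks that are not printed.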
With AGGGCATTTCCTTTGGGGCTGGTGGTCACGGACAAC, the RUNX1 binding intensity came out at 723.
The sequence GGTCCGGATGTATAAAGCGCGGCCCCCTGCGGGGAG showed an RUNX1 binding intensity of 732.
Same read-out and setting: as for CCACGTCCACAAAGGAAACCGCGGCCTGCCCGGGGA, the figure is 1080.
Still for that read-out and setting: with GCCTGAAGGACTTCCGGGAACCGCAAAGCACGGTGT the figure was 1500.
The same measure, in the same setting: with TGCAGTCGTGAAAAAGGAAGTGGTTAAAGTGGATAC the figure was 836.
In the case of CCGCCGCGACACTTCCGGCGGCCACCACAGGGTATT, the RUNX1 binding intensity was 727.
Still for that read-out and setting: with GCGGAGCGAGCGGCCGGATGCGGTCACCATAGAGAC the figure was 917.
Same read-out and setting: with CTCCTCCCCCACTTCCTATTTTTACCGCAGTTGCAC the figure was 4960; with TGTGAACTGACAGGATGTGGTACAAGGCTTACAAAG, 730; with CCCTCCTCTTTCGTTTCCTAACCGCAAATTCCATCA, 58200.
Still for that read-out and setting: as for AGCTGCTGTTTTCCGGCTGCGGCACTGGATGAAGGA, the figure is 711.
ACAGGCTGTCTGCTTCCGTCAGCGGTTATTCCCTTG showed an RUNX1 binding intensity of 882.
On the same count and under the same terms, with AATGCCGGATATTGGTTCTGGTAAGCCACAAAAAAG the figure was 836; with GGCGCGGGCTGCTTCCGGTCTGCGGGCCTGAGGAGG, 672.
Same read-out and setting: as for GCCTGCAGCTTCTTCCTGTGGCTTCTGCATCTCAGG, the figure is 783.
With GAGTCGCTTCCGCTCCCGCCCCGCTCTGTGGCGTAG, the RUNX1 binding intensity came out at 748.
Still for that read-out and setting: as for CCCCTCTCTCCCACTTCCTGTGGTCTCAGTCTTTGT, the figure is 1500.
The sequence TGCCTCACCTCACATCCGTTTGTGGCTGCCGAGTGC yielded an RUNX1 binding intensity of 950.
Same read-out and setting: as for CCACCACTCTAAGCAGGATGCGGTGCGACCCAAGAG, the figure is 815; as for ACCTGTGTTCTGGCAGGATGTGGTTGACCTCAGCAG, 755.
Still for that read-out and setting: as for TGGAAGGCCGGAAAAGGTTTACCACCACACTCCGGT, the figure is 791.
The same measure, in the same setting: with GGACTTCCTGAAGCCAGATCGGTTTACCACAGTCAG the figure was 634; with GGCTTCCGGCGGGGTACCCTCCTCTGTGGGCGGGGC, 841; with GGGTGCTTCCTATAAACAATGACTCATTACCGCACT, 920.
GTTCAGCGGACGGCTTCCTGCGGCTTGCTGGGGCCG came in with an RUNX1 binding intensity of 724.
On the same count and under the same terms, with GCCAGGGCAGGAAGTTGCTAACCGCCCCAGAGCAGG the figure was 804; with CAGTGCCAGCCGGAACTTGTGGTTCGGACCGTGGGT, 1040.
Still for that read-out and setting: with CAGATCCGGCGTGGACGAAGCTCGGGAACCACAACA the figure was 798; with AAAGACAGGATGTGGGGGAGTGAGCCACAAGGGCCC, 752.
Still for that read-out and setting: with ACGTTTCGGGGTTTCCGGGCCAGCGGTTTCGGGCGC the figure was 937; with TGAAACCCAGCAGGATGTGGGTTAACGGCAGGGGAG, 733; with ACAGGAAGAGATATTATATCTCCCTGCGGTTGGTTT, 904.
TGGCTGTGTCCCGGAAGTGGTCATAAGCTGGGTCCC showed an RUNX1 binding intensity of 730.
The sequence CCCTTCGCTTCCGCTCCGCGTTCCCACAATGCAGTG returned an RUNX1 binding intensity of 1600.
On the same count and under the same terms, as for CTTTGCTGCCGCCTTCCTGTGCGGGGCCGTGGCGGC, the figure is 720; as for GACATGCTCCGGAAGCTTGAGGTTTTAACGTTAAGG, 734.
Still for that read-out and setting: with GAGACTTTCGCTTCCGGCTGCCGCAGGCGCTTCGCT the figure was 710; with GCTTCTGAGGAAGTGCGTTTTGTGGGTAGGTGGAGT, 792.
On the same count and under the same terms, with CCTGCCGAGGAAGTCCCACGTCACTGCGGTTAGAGT the figure was 1670.
